{"source": "PubChem BioAssay AID2530", "about": "(National Center for Advancing Translational Sciences (NCATS), 2010)", "molecular_target": "Luciferin 4-monooxygenase (Photuris pensylvanica) (UniProt Q27757)", "test": "Secondary Assay for Luciferase (Kinase-Glo TM) Inhibition Counterscreen", "procedure": "NIH Chemical Genomics Center [NCGC] Malcolm Walkinshaw, Hugh Morgan, Linda Gilmore University of Edinburgh, UK MLPCN Grant: 1 R03 MH085697-01 NCGC Assay Overview: Luciferase (Kinase-Glo, Promega Corporation) was assayed for its ability to generate light using ATP and luciferin as substrates. The ATP concentration in the assay (10 uM) was within the linear range of enzyme activity for the assay conditions used. This assay was used as an counter screen for human pyruvate kinase M2 isoform.\nNCGC Assay Protocol Summary: Four uL of substrate mix (final concentration, 50 mM imidazole pH 7.2, 50 mM KCl, 7 mM MgCl2, 10 uM ATP, 0.01% Tween 20, 0.05% BSA) was dispensed into white 1536 well plates. Twenty-three nL of compound was delivered by a pin tool and 2 uL of luciferase detection mix (Kinase-Glo, Promega)) was added. Following 8-minute incubation at ambient temperature, luminescence was measured by a ViewLux (Perkin Elmer) at 5 seconds exposure/plate. Data were normalized to the controls for basal activity (DMSO only) and 100% inhibition (40 uM SIB 1757) and curve fitting was performed using Hill equation.", "note": "Inconclusive results are not listed. Where a call stands in place of a potency, no number is given. Activity calls are given as the source filed them. Calls come from the whole dose curve; as a rule, active = well fitted inhibition curve with a large enough effect; inconclusive = small, poorly fitted or top-dose-only effect; inactive = flat fitted curve, though single readings scatter. Potency is the fitted concentration of half-maximal effect."}
{"smiles": "Cc1ccc(C(=O)n2c(N)nc3ccccc32)cc1", "values": [{"measurement": "Potency", "value": "11.6 µM (active)"}]}
{"smiles": "C[C@]12CC[C@@H]3c4ccc(O)c(O)c4CC[C@H]3[C@@H]1CC[C@@H]2O", "values": [{"measurement": "Potency", "value": "inactive"}]}
